The text below walks through data of PubChem BioAssay AID624115 (Johns Hopkins Ion Channel Center, 2012).

About 350 (8.8%) of roughly 4,000 compounds were called active.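 How the source made its calls: active means calcium fluorescence ratio at least three times the spread of buffer wells, meaning a non-specific response in parental cells; inactive means the rest.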 A selection follows.

A short description of this experiment: calcium response in parental HEK293 cells, primary screen, counter-screen for MrgX1 agonist project, cell-based, Fluo-4 calcium flux, duplicate, agonist mode (AID 624115). Particulars: parental HEK293, Fluo-4 calcium fluorescence (FDSS), at 10 µM; hits give high values.
For the molecule `C=CCSc1nc(Cc2ccc(Cl)cc2)nc2ccccc12`, the fluorescence ratio F(max-min)/F0 result is “inactive”.

Consider `COC(=O)Cn1c(O)c(N=NC(=O)OC)c2ccccc21`, for which the fluorescence ratio F(max-min)/F0 result was “inactive”.

For `CC(=O)N(C)c1ccc(NC(=O)C(F)(F)F)cc1`, the fluorescence ratio F(max-min)/F0 entry is “inactive”.

As for `CCOc1ccc(C2=CC(c3ccccc3)n3ncnc3N2)cc1` (configuration not stated), the fluorescence ratio F(max-min)/F0 entry is “inactive”.

For `COc1ccc(C(=O)NNC(=S)NC(=O)c2ccccc2)cc1`, the fluorescence ratio F(max-min)/F0 is 130 (active).

For the molecule `O=c1c2cc(Br)ccc2nc(-c2cccc(Cl)c2)n1O`, the fluorescence ratio F(max-min)/F0 was 90.3 (active).

As for `Cc1ccc2c(C)c(C(=O)N(C)CCC3CCCCO3)oc2c1C` (configuration not stated), the fluorescence ratio F(max-min)/F0 result is “inactive”.

Turning to `COc1cc(C2/C(=C(\O)c3ccc4c(c3)CC(C)O4)C(=O)C(=O)N2Cc2ccco2)ccc1O` (configuration not stated), the fluorescence ratio F(max-min)/F0 result was “inactive”.

Turning to `CCOC(=O)c1[nH]c2ccc(C)cc2c1N=C(C)N(C)C`, the fluorescence ratio F(max-min)/F0 is 46.4 (active).

For the molecule `CCc1ccc(N(CC(=O)Nc2sc3c(c2C(=O)OC)CCCC3)S(C)(=O)=O)cc1`, the fluorescence ratio F(max-min)/F0 entry was “inactive”.

As for `COc1ccc(OC)c(C(=O)c2ccc(Cl)cc2)c1`, the fluorescence ratio F(max-min)/F0 result is “inactive”.

`C=CCOc1cccc(C2C(C(=O)c3ccc(C)o3)=C(O)C(=O)N2c2nnc(C)s2)c1` (configuration not stated): the fluorescence ratio F(max-min)/F0 entry was “inactive”.

`CCOC(=O)CNC(=O)CSc1nc2cccnc2n1CC`: the fluorescence ratio F(max-min)/F0 result was “inactive”.

On to `CC(Oc1ccc2ccccc2c1)C(=O)NNC(=S)NC(=O)c1ccco1` (configuration not stated), for which the fluorescence ratio F(max-min)/F0 entry was “inactive”.

Take `CC(=O)Nc1ccc(OC(=O)COc2ccc(Br)cc2)cc1`: the fluorescence ratio F(max-min)/F0 result was “inactive”.

For `COC(=O)c1c(NC(=O)CN(c2ccc(C)c(C)c2)S(C)(=O)=O)sc2c1CCCC2`, the fluorescence ratio F(max-min)/F0 entry was “inactive”.

`COC(=O)c1ccc(C2C3=C(Nc4nnnn42)c2ccccc2OC3)cc1` (configuration not stated): the fluorescence ratio F(max-min)/F0 result is “inactive”.

`Cc1cccn2c(=O)c(/C=C3\SC(=S)N(CC(C)C)C3=O)c(NCCCOC(C)C)nc12`: the fluorescence ratio F(max-min)/F0 result was “inactive”.

Consider `CCN(C(=O)CSc1nnc2ccccn12)C1CCS(=O)(=O)C1` (configuration not stated), for which the fluorescence ratio F(max-min)/F0 entry was “inactive”.

As for `O=C(Nc1ccc(Cl)cc1)Nc1ccc(Oc2cccnc2)nc1`, the fluorescence ratio F(max-min)/F0 entry is “inactive”.

Consider `CCOC(=O)C1=C(O)/C(=C/c2cc(C)n(-c3ccccc3)c2C)N=C1C`, for which the fluorescence ratio F(max-min)/F0 entry was “inactive”.

For the molecule `COCCCNC(=O)C1CCN(c2ccc(N3CCOCC3)nn2)CC1`, the fluorescence ratio F(max-min)/F0 entry is “inactive”.

For the molecule `CCN(c1cccc(C)c1)S(=O)(=O)c1ccc(-c2coc(C)n2)cc1`, the fluorescence ratio F(max-min)/F0 result is “inactive”.

On to `CCOC(=O)c1c(NC(=O)CSc2cn(CC)c3ccccc23)sc2c1CCC2`, for which the fluorescence ratio F(max-min)/F0 entry was “inactive”.

Regarding `O=C(COC(=O)c1ccc(NS(=O)(=O)c2cccs2)cc1O)Nc1ccc(F)cc1`, the fluorescence ratio F(max-min)/F0 result was “inactive”.

With `Cc1ccc(-n2[nH]c(C)c(/C=N/N3C(=O)c4cccc5cccc(c45)C3=O)c2=O)cc1`, the fluorescence ratio F(max-min)/F0 was 110 (active).

In the case of `Fc1cccc(Cl)c1COc1ccc(-c2nnco2)cc1`, the fluorescence ratio F(max-min)/F0 entry was “inactive”.

`FC(F)Oc1ccc(NC(=S)NCc2ccco2)cc1Cl`: the fluorescence ratio F(max-min)/F0 result is “inactive”.

On to `COc1cc(C)c(C)cc1S(=O)(=O)N1CCCc2ccccc21`, for which the fluorescence ratio F(max-min)/F0 entry is “inactive”.

Regarding `O=C(C1CCN(S(=O)(=O)c2cnc[nH]2)CC1)N1CCN(Cc2ccc3c(c2)OCO3)CC1`, the fluorescence ratio F(max-min)/F0 result was “inactive”.

On to `Cc1onc(-c2ccccc2)c1C(=O)NNC(=S)NC(=O)c1ccc(F)cc1`, for which the fluorescence ratio F(max-min)/F0 is 123 (active).

`CC1(C(=O)O)CCC(C(=O)Nc2ccc(Cl)c(Cl)c2)C1(C)C` (configuration not stated): the fluorescence ratio F(max-min)/F0 was 47.3 (active).
